# Hit rate of the full screen: of about 87,000 compounds, about 540 (0.62%) were called active. The rule behind the calls is not given here. The list comes from a sample in which actives are over-represented; it also holds similar structures and randomly drawn compounds. Results with a measured potency or affinity are listed apart.
# Test: MT1-MMP gene expression reporter suppression – cell-based, luciferase reporter, luminescence (AID 618);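 note: actives suppress MT1-MMP promoter-driven transcription so potencies describe inhibitors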
# Settings: MT1-MMP promoter luciferase reporter cells
row,SMILES,outcome
1,CC(C)CNC(=O)c1ccccc1NC(=O)c1ccccc1N(C)S(C)(=O)=O,inactive
2,Cc1ccc(C(=O)Nc2nc3ccccc3s2)s1,inactive
3,N=c1cc(C2(O)CCCCC2)n2c(nc3ccccc32)s1,active
4,CCN1C(=C2C(=O)c3ccccc3C2=O)C=Cc2ccccc21,inactive
5,CC(C)(C)n1nnnc1CN(Cc1ccco1)Cc1cc2cc3c(cc2[nH]c1=O)OCO3,inactive
6,N#CC1(Nc2ccccc2)C(=O)Nc2ccccc21 (stereo unspecified),inactive
7,CN=c1scc(C)n1/N=C/c1ccc(O)c(O)c1O,inactive
8,CCCCOc1ccccc1C1CC(=O)NC2=C1C(=O)CCC2 (stereo unspecified),active
9,CCOC(=O)c1c(NC(=O)CN(CC)CC)sc2c1CCC2,inactive
10,Cc1ccc(NC(=O)c2ccc(N3C(=O)C4CC=C(Cl)CC4C3=O)cc2)cc1 (stereo unspecified),inactive
11,CC1(c2ccccc2)NC(=O)N(CC(=O)N2CCOCC2)C1=O (stereo unspecified),inactive
12,COc1ccc(-c2nc3ccccc3c(=O)n2CCN2CCOCC2)cc1,inactive
13,Cc1cc(C)nc(N2CCCC(C(=O)Nc3ccc4c(c3)OCCO4)C2)n1 (stereo unspecified),inactive
14,COC(=O)c1cccc(NC(=O)c2cnoc2C)c1,inactive
15,COc1cc(C2C(C#N)=C(N)Oc3cc(O)ccc32)cc2c1OCO2 (stereo unspecified),inactive
16,c1ccc(-c2ccccn2)nc1,inactive
17,Cc1ccsc1C(=O)N1CC(=O)Nc2ccccc21,inactive
18,O=C(C1CCCN(Cc2ccccc2Br)C1)N1CCCCC1 (stereo unspecified),inactive
19,Cc1ccc(-c2nn(CC(=O)NCc3cc(-c4nn(C)c(=O)c5ccccc45)ccc3C)c(=O)c3ccccc23)cc1,inactive
20,COC(=O)c1ccc(-c2nc3ccc(C)cc3o2)cc1,inactive
21,C=CCSc1nnc(-c2ccc(Cl)cc2Cl)o1,inactive

row,SMILES,outcome
1,Cc1cc(C)n(Cc2ccccc2F)c(=O)c1C#N,inactive
2,O=C1CC(c2ccc3c(c2)OCO3)Sc2nc3ccccc3n21 (stereo unspecified),active
3,CSc1nnc(-c2ccc(S(=O)(=O)N3CCOCC3)cc2)n1CC1CCCO1 (stereo unspecified),inactive
4,O=C1C(=O)c2ccc(-c3ccccc3)cc2-c2ccccc21,inactive
5,Cc1ccc(NC(=O)c2noc3c2CCCCC3)cc1,inactive
6,COc1cccc(-n2nnnc2SCC(=O)Nc2cccc(C)n2)c1,inactive
7,NC(=O)CSc1nnnn1-c1ccc2c(c1)OCCO2,inactive
8,COc1ccc(-c2nnc3n2N=C(c2ccccc2)CS3)cc1OC,inactive
9,CCC(=O)Nc1ccc2oc(-c3ccccc3Br)nc2c1,inactive
10,CCOC(=O)c1[nH]c2ccc(F)cc2c1NC(=O)C1=COCCO1,inactive
11,COc1ccc(CC(C(=O)Nc2cc(C)ccc2C)/C(N)=N/O)cc1 (stereo unspecified),inactive
12,Cc1ccc(NC(=O)CSc2nnc(Cn3cnc4ccccc43)o2)c(C)c1,inactive
13,CCCCCOc1ccc(Br)cc1/C(C)=N/NC1=NCCN1,active
14,Cc1cc(SCc2cc(=O)[nH]c3ccccc23)nc2ccccc12,inactive
15,C#CC[N+]1(CC#Cc2ccccc2)CCOCC1,inactive
16,O=C(c1cc(-c2ccc(Cl)cc2)on1)N1CCOCC1,inactive
17,Cc1cc2c(c(=O)n1Cc1ccccn1)C(C(C)C)C(C#N)=C(N)O2 (stereo unspecified),inactive
18,CCOC(=O)c1c(NC(=O)CCl)sc(C(=O)N(CC)CC)c1C,active
19,COc1ccc(-c2c(C)n([O-])c3c([n+]2=O)CCCC3)cc1,inactive
20,CN1C(=O)c2c(sc3c2CC(C)(C)SC3)N2CCN=C12,inactive
21,CCCN(CCC)S(=O)(=O)c1cccc(C(=O)Nc2ccc3c(c2)OCO3)c1,inactive

row,SMILES,outcome
1,CCN(CCNC(=O)C1CCN(c2nnc(-n3cccc3)s2)CC1)c1ccccc1,inactive
2,O=C(NCCc1nc2ccccc2[nH]1)c1ccc(F)cc1,inactive
3,O=c1c2ccccc2cnn1-c1ccc(Cl)cc1,inactive
4,O=C(COc1ccc(Cl)cc1Cl)Nc1ccccn1,active
5,Cc1ccc(-c2nc(NC(=O)CSc3nnc(C)s3)ns2)cc1,inactive
6,O=C(NCCCn1ccnc1)c1noc2c1CCc1ccccc1-2,inactive
7,CCOC(=O)c1cnc(SCC(=O)c2ccc(C)cc2)nc1N,inactive
8,CCN(Cc1ccccc1)S(=O)(=O)c1ccc2oc(C(=O)O)c(C)c2c1,inactive
9,Cc1cc(NC(=O)c2cc(Cl)ccc2Cl)no1,inactive
10,CC1(C)CC(=O)C2=C(C1)Nc1ncnn1C2c1ccccn1 (stereo unspecified),inactive
11,O=C(Nc1ccc2c(c1)OCCO2)c1cccnc1,inactive
12,Oc1c(CN2CCOCC2)cc(COCc2ccccc2)c2cccnc12,inactive
13,CCOc1ccc(C(=O)Nc2cccc(C)n2)cc1,active
14,c1ccc(-c2noc(-c3ccncc3)n2)nc1,inactive
15,CCOC(=O)c1sc(NC(=O)c2cncc(Br)c2)nc1C,inactive
16,COc1cccc(NC2=NCC(=O)N2Cc2cccs2)c1,inactive
17,Cc1ccc(C(=O)Nc2ccc(CC(=O)O)cc2)o1,inactive
18,O=C(CN1CCCCC1)N1c2ccccc2CCc2ccccc21,inactive
19,COc1ccc(C2CC(=O)n3c(nc4ccccc43)S2)cc1OC (stereo unspecified),inactive

# Reference: PubChem BioAssay AID618 (Sanford-Burnham Center for Chemical Genomics, 2007)
